Bioassay records (PubChem BioAssay)
SW480 rerep: A quantitative high throughput screen for small molecules that induce DNA re-replication in SW480 colon adenocarcinoma cells; Potency, µM (top dose mostly 46.1 µM), for the others: at the top dose re-replication activation, usual class: activators; hit rate 1.8% among 340,000; AID 624297, 2012; SW480 DNA re-replication, Hoechst DNA content imaging, 48 h; further: % of control where 0% means no effect; nearly all actives have a fitted effect of over 55% in size
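Image-based read-out: total Hoechst fluorescence of nuclei (405 nm excitation, 500-530 nm emission), with hits raising the fraction of high-intensity nuclei. SW480 colon cells incubated 48 hr with compounds at 37 C.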
KB-3-1 tox: qHTS assay for MDR1-selective chemotherapeutics: Primary screen using the parental adenocarcinoma cell KB-3-1; KB-3-1 viability, CellTiter-Glo ATP luminescence, 72 h; Potency, µM (top dose mostly 46.1 µM), usual class: cytotoxic; hit rate 1.4% among 400,000; further: on the % scale 0 is the no-effect control and ±100 the full control effect; nearly all actives have a fitted effect of over 60% in size
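Viability of parental KB-3-1 cells, measured by CellTiter-Glo luminescence, followed a 72 h incubation at 37 °C with pinned compounds in phenol-red-free DMEM containing 10% FBS.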
PINK1 modulator: A Quantitative High throughput Screen to Identify Chemical Modulators of PINK1 Expression | hit rate 0.2% among 410,000 | Potency, µM (highest dose often 76.6 µM), without a hit: at the top dose activation (PINK1 increase), most hits filed as activators | PINK1 immunofluorescence, high-content cytometry, 24 h; active means well fitted activation curve with a large enough effect; inconclusive means small, poorly fitted or top-dose-only effect; cell line not stated here; further: % of control where 0% means no effect; nearly all actives have a fitted effect of over 65% in size
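PINK1 protein level read as immunofluorescence by microplate cytometer in a fixed, stained stable cell line after 24 h exposure to five compound concentrations, with CCCP as control.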
KB-V1 MDR tox: qHTS assay for MDR1-selective chemotherapeutics: Primary screen using the drug-selected MDR subline cells KB-V1; KB-V1 MDR cells viability, CellTiter-Glo, 72 h; Potency, µM (highest dose often 46.1 µM), most hits filed as cytotoxic; hit rate 3.4% among 400,000; further: on the % scale 0 is the no-effect control and ±100 the full control effect; nearly all actives have a fitted effect of over 60% in size
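Cells of the MDR subline KB-V1 are plated, dosed with compound at multiple concentrations, and incubated 72 h at 37 degrees C; CellTiter-Glo is then added and luminescence read after 10 min.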
MCF10A rereplic: A quantitative high throughput screen for small molecules that induce DNA re-replication in MCF 10a normal breast cells; MCF 10A DNA re-replication, Hoechst nuclear intensity, 48 h; Potency, µM (titrated, usually from 46.1 µM), for the others: at the highest dose activity, positive = re-replication, most hits filed as activators; hit rate 2.9% among 350,000; AID 624296, 2012; further: % of control where 0% means no effect; nearly all actives have a fitted effect of over 50% in size
12-LOX inh: Primary qHTS assay for inhibitors of human arachidonate 12S-lipoxygenase (ALOX12): Round 2. Polyunsaturated fatty acid lipoxygenase ALOX12 (Homo sapiens), P18054. purified 12hLO, xylenol orange hydroperoxide absorbance. Potency, µM (series often up to 108 µM), for the others: at the top dose activity change, negative = inhibition, actives largely listed as inhibitors. hit rate 1.1% among 580,000. AID 1671190, 2021; further: on the % scale 0 is the no-effect control and ±100 the full control effect
Target sequence (P18054 whole entry, looked up): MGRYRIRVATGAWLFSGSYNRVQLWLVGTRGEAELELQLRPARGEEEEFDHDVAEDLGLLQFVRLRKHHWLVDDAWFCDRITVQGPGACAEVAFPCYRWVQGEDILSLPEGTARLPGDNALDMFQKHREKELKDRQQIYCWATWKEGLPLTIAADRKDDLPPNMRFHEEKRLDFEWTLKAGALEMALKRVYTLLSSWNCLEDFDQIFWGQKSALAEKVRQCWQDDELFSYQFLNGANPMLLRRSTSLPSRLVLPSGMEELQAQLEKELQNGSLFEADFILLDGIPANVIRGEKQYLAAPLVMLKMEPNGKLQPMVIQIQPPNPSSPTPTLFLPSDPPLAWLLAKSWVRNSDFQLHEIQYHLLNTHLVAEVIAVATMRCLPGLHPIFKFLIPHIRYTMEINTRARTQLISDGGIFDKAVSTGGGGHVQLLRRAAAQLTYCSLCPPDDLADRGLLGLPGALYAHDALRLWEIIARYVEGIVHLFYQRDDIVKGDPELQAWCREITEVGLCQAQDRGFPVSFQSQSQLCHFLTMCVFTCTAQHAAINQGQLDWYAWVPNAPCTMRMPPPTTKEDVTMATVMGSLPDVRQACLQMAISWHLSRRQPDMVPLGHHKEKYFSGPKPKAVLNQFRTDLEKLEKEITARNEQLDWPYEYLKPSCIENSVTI
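Purified human 12hLO (150 nM final) in 25 mM Hepes, 0.01% Triton X-100, pH 7.0 was preincubated 15 min at room temperature with compound. Then 40 uM arachidonic acid was added, 30 min. Hydroperoxide was read by Fe-XO absorbance ratio 573/405 nm.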
Numbers without * were called inactive; i = inactive; u = inconclusive; x = not tested or not shown; ! = a repeat was not active; [ ] = dose if it differs, or a comment. Only some compounds are listed: those with a hit (about 5.8% of all), similar ones and a draw of the others. Unless noted, the call rests on the fitted dose curve; in most records, active means well fitted curve in the direction sought with a large enough effect; inconclusive means small, poorly fitted or top-dose-only effect, or another doubt; inactive means no such curve, though single readings can be large; an effect the other way counts as inactive or inconclusive. Potency means the concentration at half of the fitted maximal effect.

SMILES | SW480 rerep | KB-3-1 tox | PINK1 modulator | KB-V1 MDR tox | MCF10A rereplic | 12-LOX inh
CC(C)c1ccc(Cc2cnc(NC(=O)C3=Cc4ccccc4OC3)s2)cc1 | x | x | x | x | x | 12%
COc1ccc(Cl)cc1NC(=S)NCCC(c1ccccc1)c1ccccc1 | u | u | 0% | u | 14% | 32µM*
O=C(c1cccnc1)N1CCc2ccccc2C1 | 14% | i | -5%[38.3 µM] | i | -6% | -10%
COc1ccc(C(=O)Nc2ccc3oc(-c4ccccc4F)cc(=O)c3c2)cc1OC | x | x | x | x | x | 0%
CCN(CC)c1ccc(/C=C/C(=O)c2cccnc2)cc1 | -2% | i | 2% | i | -5% | -19%
Cc1c(C(=O)OCc2ccccc2)sc(=S)n1-c1ccc(Cl)cc1 | x | x | x | x | x | -51%
CCC(C)NC(=O)NC1CCN(c2nc3ccccc3n(C)c2=O)CC1 (stereo unspecified) | x | x | x | x | x | -14%
O=C(Cc1ccccc1)N1CCCC2(CC(c3ccccc3)=NO2)C1 (stereo unspecified) | x | x | x | x | x | -1%[6.33 µM]
COc1c(OC(C)=O)ccc(/C=C/c2ccc3ccccc3n2)c1[N+](=O)[O-] | 0% | i | 10µM* | i | u | -17%
COc1ccc(-n2c(-c3ccc(Cl)cc3)c[n+]3c2CCc2ccccc2-3)cc1 | 30% | u | 32µM* | i | 10% | -6%
COc1cc2c(cc1OC)C(Cc1ccccc1[N+](=O)[O-])=NCC2 | -6% | u | -4% | 21µM* | 8% | u
Cc1ccc(C(=O)NNc2ncnc3c2cnn3C)cc1 | -52% | i | 1% | i | -1% | 0%
CCc1nn2c(=O)cc(COC(=O)c3ccc(SC)cc3OC)nc2s1 | -6% | i | -1% | 10µM* | -6% | 14%
COc1ccc(-c2nc(-c3ccc(O)cc3O)cs2)cc1OC | u | i | -2% | u | 21µM* | 13%
O=C(Nc1ccccc1)Nc1sccc1-c1nc2ccccc2s1 | 12% | i | 5% | i | u | 0%
O=C(Cn1ncc(Cl)c(Cl)c1=O)N1CCN(Cc2ccccc2)CC1 | 15% | u | 0% | i | 4.1µM* | 1%
COc1cccc(/C=N\n2c(C)nnc2C)c1OC | -3% | i | 2% | i | 1% | 3%
COc1ccc(NC(=O)N2c3ccccc3C(C)=CC2(C)C)cc1 | -1% | i | 3% | i | 9% | -15%
Cc1ccc(C(=O)N(CN2CCCC2=O)c2ccccc2)cc1C | 3% | i | 1%[38.3 µM] | u | 10% | -9%
COc1cc(CNCCCN2CCOCC2)cc(Br)c1OCc1ccc(Cl)cc1 | -3% | u | -2% | u | 13µM* | u
CCC(C)(C)c1ccc(OCC(O)CNCc2ccccc2)c(C(C)(C)CC)c1 (stereo unspecified) | x | x | x | x | x | 45µM*
COc1ccc2nc(C)c(C(=O)NC3CCCCCC3)cc2c1 | x | x | x | x | x | -3%
CNC(=O)CN(C)c1nc(C(F)(F)F)nc2ccccc12 | x | x | x | x | x | 27%
Cc1ccc(OCCN2CCN(c3ncnc4sc(C)c(C)c34)CC2)cc1 | u | u | -1% | i | 23µM* | u
Cc1cc(C)c2c(NC(=O)CCl)nn(C)c2n1 | u | i | 0% | i | 26% | 3%
SMILES | SW480 rerep | KB-3-1 tox | PINK1 modulator | KB-V1 MDR tox | MCF10A rereplic | 12-LOX inh
Cc1ccc(CSc2nnc(SCC(=O)N/N=C/c3c(C)nn(-c4ccccc4)c3C)s2)cc1 | 4% | i | 0% | i | -1% | 1%
O=C(O)CC/C(=C/c1ccc(OC(F)F)cc1)c1nc2ccccc2s1 | x | x | x | x | x | 3%
COc1cc(NC(=S)NCCC(c2ccccc2)c2ccccc2)c(OC)cc1Cl | 5% | u | 0% | u | u | 40µM*
CCN(CC)C(=O)CSc1nc2ccccc2c(=O)n1OC(C)C | -3% | i | -4% | 2.6µM* | -1% | 0%
Cc1cc(C)n(CCNC(=O)[C@H]2O[C@@H](n3ccc(N)nc3=O)[C@H](O)[C@@H]2O)n1 | x | i | 0% | i | x | 50µM*
CN(C)c1ccc(Sc2ccc3nc(N)nc(N)c3c2)cc1 | x | 8.2µM* | -2% | 8.2µM* | x | u
Cc1cc(C)cc(NC(=O)N2CCCC2c2ccco2)c1 (stereo unspecified) | x | x | x | x | x | 7%
Nc1cc(N)nc(SCc2ccccc2)n1 | 1% | i | 2%[38.3 µM] | i | -1% | -12%
CCOc1ccc(NC(=O)CCc2nc(-c3ccc(C)n(C(C)C)c3=O)no2)cc1 | x | x | x | x | x | -2%
COc1ccc(COC(=O)c2ccc(S(=O)(=O)N3CCC(C)CC3)cc2)cc1 | -7% | u | 8% | i | 16µM* | 0%
COC(=O)N(C)CC(=O)NCc1cccc(C)c1 | x | x | x | x | x | -10%
Cn1c(=O)c2c(ncn2CC(=O)c2ccc(O)cc2)n(C)c1=O | x | x | x | x | x | -22%
CC(C)NC(=S)NN=C1CCCCCC1 | x | x | x | x | x | -21%
O=[N+]([O-])c1ccc(-c2nc(Nc3ccc(I)cc3)c3ccccc3n2)cc1 | x | x | x | x | x | -11%
CCOC(=O)c1ccsc1NC(=O)CCS(=O)(=O)c1ccccc1 | u | x | 18% | x | -1% | 5%
C#CCNC(=O)C[C@@H]1c2nc(NC(=O)C3CCCCC3)sc2C[C@@H]2[C@](C)(CO)[C@H](O)CC[C@]21C | x | x | x | x | x | 11%
Cc1ccc(C(C)C)c(OCC(O)CN2CCN(CCO)CC2)c1 (stereo unspecified) | -6% | i | -1% | i | 12% | 10µM*
O=C(CCc1ncc(-c2ccc(F)cc2F)o1)NCc1ccc(C(=O)N2CCCC2)cc1 | x | x | x | x | x | -33%
NC(=O)c1ccc(N=Cc2ccc([N+](=O)[O-])s2)cc1 | 3.3µM* | u | -2% | u | 15µM* | -15%
